# A selection: hits, their analogues and other compounds. The true share with any hit is near 6.5%.
# VACV Venus inh = inhibitors of vaccinia virus (Venus reporter). Potency, µM (top dose mostly 36.5 µM), without a hit: at the top dose activity change, negative = inhibition, actives largely listed as inhibitors. Vaccinia virus Venus reporter expression, fluorescence. 0.46% of 330,000 active; calls by dose curve; tested in A549 cells; also: potency is read from the fitted curve at half-maximal effect; nearly all actives have a fitted effect of over 30% in size
# VACV mCherry inh = inhibitors of vaccinia virus infection (mCherry reporter signal); Vaccinia virus mCherry reporter infection, fluorescence; Potency, µM (highest dose often 36.5 µM), without a hit: at the top dose activity change, negative = inhibition, most hits filed as inhibitors; 0.63% of 310,000 active; AID 720579; calls by dose curve; tested in A549 cells; also: potency is read from the fitted curve at half-maximal effect; nearly all actives have a fitted effect of over 35% in size
# MARV entry inh = Marburg virus entry inhibition; 1.8% of 300,000 active; Potency, µM (top dose mostly 37.8 µM), without a hit: top-dose activity change, negative = inhibition, usual class: inhibitors; AID 540276; Marburg virus pseudotyped entry inhibition, cell reporter; calls by dose curve; tested in HEK293 cells; also: potency is read from the fitted curve at half-maximal effect
# Lassa entry inh = blocks Lassa virus binding to or entry into cells. Lassa virus pseudotype entry inhibition, cell reporter. Potency, µM (highest dose often 37.9 µM), for inactives: at the top dose activity change, negative = inhibition, usual class: inhibitors. 1.2% of 300,000 active; calls by dose curve; tested in HEK293 cells; also: potency is read from the fitted curve at half-maximal effect; nearly all actives have a fitted effect of over 50% in size
# FMDV inh = antivirals against foot and mouth disease virus | FMDV antiviral cell-based qHTS | Potency, µM (doses to about 57.9 µM), for inactives: at the highest dose activity change, negative = inhibition, usual class: inhibitors | 1.2% of 410,000 active | AID 1159524; calls by dose curve; tested in HEK293T cells; also: read-out not given here; potency is read from the fitted curve at half-maximal effect; nearly all actives have a fitted effect of over 45% in size
# HCMV inh = human cytomegalovirus inhibition. HFF cells, HCMV-luciferase reporter, 72 h; active compounds read low. activity change, negative = inhibition, % at 57.5 µM. 4.5% of 410,000 active; in the data active = activity change below about -60%; inconclusive = no clear call, values can overlap the other calls; inactive = above about -39%
#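 Human foreskin fibroblasts infected with luciferase-reporter HCMV at MOI 1 PFU/cell, compounds at two doses. Luciferase measured 72 h post infection; normalized to buffer-only basal and Salinomycin (10uM) controls.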
# Numbers without * were called inactive; i = inactive; u = inconclusive; x = no result shown; [ ] = another dose, or the depositor's remark. % is scaled to controls: 0 for no effect and ±100 for the full control effect.
SMILES,VACV Venus inh,VACV mCherry inh,MARV entry inh,Lassa entry inh,FMDV inh,HCMV inh
CCN(CC)c1ccc(/C=C2/C(=O)ON=C2C)cc1,x,x,-8.8%,0.1%,21.0%,-64.7*
O=C(Nc1cccc(S(=O)(=O)Nc2ccccc2F)c1)c1ccc2ccccc2n1,-12.9%,-6.9%,u,u,-12.7%,u
COc1ccccc1CN(Cc1cc2cc(C)cc(C)c2[nH]c1=O)Cc1nnnn1CC1CCCO1 (configuration not stated),-12.9%,-24.2%,10.3µM*,u,x,6.9
O=C(NCCCc1nc2ccccc2n1Cc1cccc(Cl)c1)c1ccco1,-7.6%[7.34 µM],-2.6%[7.34 µM],u,-6.8%[46.1 µM],u,-75.9*
Cc1noc(C)c1C(=O)Nc1sc(C)c(-c2ccccc2)c1C#N,4.3%,-6.6%,-1.4%,14.0%,28.2µM*,-104.2*
Cc1nc(Sc2ccc(Cl)cc2)c(C#N)c(C)c1[N+](=O)[O-],-1.2%,u,0.0%[14.2 µM],-0.3%,u,-75.0*
O=C1OCCC1Sc1nnc(-c2ccccc2)o1 (configuration not stated),7.9%,-6.6%,4.3%,-10.0%,2.9%,9.9
Cc1ccccc1-n1c(C)nnc1SCC(=O)NC1CCCc2ccccc21 (configuration not stated),-14.8%,-29.0%,u,2.4%,12.7%,-25.7
O=C(Nc1ccc2nc(SCCOc3ccccc3Cl)sc2c1)c1ccc2c(c1)OCO2,-23.6%,-0.8%,-1.9%[46.1 µM],-8.8%[46.1 µM],u,-26.6
O=C(c1cnc(N2CCN(c3ncccn3)CC2)c2ccccc12)N1CCN(c2ncccn2)CC1,-23.8%,-8.2%,u,-27.9%,-5.9%,u
Cn1c(=O)c2cc(S(=O)(=O)Nc3cc(C(=O)O)cc(C(=O)O)c3)ccc2n(C)c1=O,x,x,1.7%,-4.4%,-11.0%,5.5
Cc1ccc(Nc2nc3ccccc3s2)c(C)c1,-16.5%,u,8.2µM*,10µM*,-36.7%,71.7
O=C1c2[nH]nc(-c3ccc(Br)cc3)c2C(c2cccc(O)c2)N1c1ccc(Cl)cc1 (configuration not stated),u,u,u,u,u,-105.1*
COc1ccc(-c2cn(Cc3ccc4ccccc4c3)nn2)cc1,-15.7%,i,x,x,29.0%,32.3
COc1cc(OC)c2c(-c3ccccc3)cc(=O)oc2c1C(CC(=O)N1CCOCC1)c1ccc2c(c1)OCO2 (configuration not stated),-18.3%,-7.1%,x,x,37.7%,-94.0*
COc1ccccc1N(C)S(=O)(=O)c1ccc(C(=O)N(C)Cc2ccc(Cl)s2)cc1,-24.7%,u,u,11.2µM*,u,-22.4
CCC[C@H]1[C@@H](NC(=O)Nc2ccc(C)cc2)CC[C@@]23CCCN2C(=O)CCC[C@@H]13,x,x,x,x,x,40.3
O=C(CN1CCN(Cc2ccccc2Cl)C1=O)NCc1ccccc1Cl,2.7%,-8.1%,-13.5%[46.1 µM],9.8%[46.1 µM],34.0%,-4.1
CC1CCN(CC(=O)Nc2cccc(C(=O)Nc3cccc(C(F)(F)F)c3)c2)CC1,u,-2.5%,8.91µM*,u,-12.7%,-7.7
O=C1NC(=S)N/C1=C/c1cccnc1,-16.0%,-29.1%,x,x,-14.6%,-63.3*
C#CCOCCOCCOCCNc1nc(N2CCN(C(=O)CCCCCCCCCCNC(=O)Cn3cc(C[C@@H](C)O)nn3)CC2)nc(N2CCN(C(=O)CCCCCCCCCCNC(=O)[C@H](CCCN=C(N)N)n3cc(C[C@@H](C)CC)nn3)CC2)n1,11.2µM*,-21.2%,x,x,u,x
COc1ccc(Br)cc1CNC(=O)c1ccc2c(c1)nc1n2CCCCC1,-8.8%,-20.0%,x,u,5.2%,-60.1*
CCCn1c(Sc2nnnn2-c2ccccc2)n[nH]c1=O,x,x,-11.6%,-5.8%,-24.8%,-105.9*
CCC(NC(=O)Nc1ncccc1C)(C(F)(F)F)C(F)(F)F,-8.3%,x,-13.5%,-0.1%,-23.7%,5.2
Cc1cc(C)c(NC(=O)c2cc(S(=O)(=O)N3CCC4(CC3)OCCO4)ccc2F)c(C)c1,-1.6%,-3.3%,x,9.9%[46.1 µM],-10.6%,-20.5
SMILES,VACV Venus inh,VACV mCherry inh,MARV entry inh,Lassa entry inh,FMDV inh,HCMV inh
CCOC(=O)/C=c1/s/c(=C\c2c(OC)ccc3ccccc23)c(=O)n1CC(=O)NCC1CCCO1 (configuration not stated),-19.6%,u,u,u,-11.2%,-87.4*
CC(=O)c1ccc(OC(=O)/C=C/c2ccccc2)cc1,x,x,x,x,9.5%,23.2
COc1ccccc1Nc1nc(-c2c(C)nc3ncccn23)cs1,-29.0%,u,u,u,14.1µM*,67.8
Cn1nc(C(F)(F)F)c(-c2ccccc2)c1NC(=O)c1cccnc1,x,x,x,x,-3.6%,-1.3
Cc1c(C(=O)N(CCO)C(C)C)cnn1-c1ncc2c(n1)-c1ccccc1CCC2,-7.6%,-0.6%,x,x,8.7%,x
CCOc1ccc(CCNC(=O)C2CCN(C(=O)c3cc4sccc4n3CC)CC2)cc1OCC,-26.8%,-20.1%,u,x,u,-27.6
CC(C)(C)c1ccc(S(=O)(=O)/N=C2\C=C(NS(=O)(=O)c3ccccc3)C(=O)c3ccccc32)cc1,6.9%,i,-11.1%[46.1 µM],u,27.7%,-10.9
O=C(Nc1nccs1)C1CC=CCC1 (configuration not stated),-6.3%,-11.2%,7.1%[46.1 µM],3.1%,11.7%,-69.3*
Cc1nn(C)c(C)c1NC(=O)COc1ccc(Cl)cc1,x,x,x,x,u,0.0
COc1ccc(C(=O)c2ccc(Cl)c([N+](=O)[O-])c2)cc1,-28.4%,-4.3%,5.8µM*,u,u,-83.0*
CCOC(=O)/C(C#N)=N/Nc1c(C)n(C)n(-c2ccccc2)c1=O,-6.8%,u,7.4%[46.1 µM],-25.1%[46.1 µM],-4.5%,3.5
Nc1nccc(C#Cc2cncnc2Nc2ccc(OCc3cccc(F)c3)c(Cl)c2)n1,x,x,x,17.7µM*,x,x
C=CCn1c(N)c(C(=O)Nc2ccccc2OC)sc1=S,-13.4%,-14.2%,14.7%,-4.0%,31.7%,46.3
COC(=O)c1c(SC)nc2ccccc2c1OCc1cccc(C)c1,1.2%,-12.1%,x,-9.2%[46.1 µM],-20.8%,-13.3
CCOC(=O)c1c(-c2ccc(-c3ccccc3)cc2)csc1NC(=O)CNCCN(C)C,u,10µM*,u,u,-29.2%,-100.3*
CCOc1ccccc1CNC(=O)c1ccc2nc(N3CCC(C)CC3)sc2c1,-13.0%,-14.0%,u,x,u,24.9
CC(=O)/C=C/n1c(=S)oc2ccccc21,u,-27.8%,13µM*,u,3.16µM*,-99.7*
Cc1cccc(CNc2ccc(C(CC(N)=O)NC(=O)Cc3cccc4ccccc34)cc2[N+](=O)[O-])c1 (configuration not stated),-12.6%,-8.4%,x,x,-23.8%,-78.7*
CCOC(=O)N/N=C/c1c(C)nn(-c2cccc(C(F)(F)F)c2)c1Cl,u,u,u,7.08µM*,u,u
Cc1ccc(/C=N/NC(=O)CSc2nc3ccccc3c(=O)n2-c2ccccc2)s1,-3.4%,-10.3%,5.3%,1.8%,-2.2%,9.7
CCOC1=C2[C@H](c3ccc(CC)cc3)N(S(=O)(=O)c3ccc(C)cc3)C[C@H]2C(C#N)(C#N)C(C#N)(C#N)C1,3.0%,i,x,x,35.5µM*,-74.0*
CC(=O)OC1C(O)C2=C3C4(C)C1C(C)(C)C(=O)CC4C3(O)C(OC(C)=O)C1(CC1C)C2=O (configuration not stated),u,u,x,x,22.4µM*,-25.6
C=C1C(=O)OC2C=C(C)CCC=C(C)CCC12 (configuration not stated),x,x,x,x,-19.6%,x
